Bioassay records deposited in PubChem BioAssay by Sanford-Burnham Center for Chemical Genomics.
CYP2C19 inhib – blocks human cytochrome P450 2C19; P33261; CYP2C19 Supersomes, luciferin-H EGE luminescence, 30 min; inhibition, % at 5 µM; actives 21% (n = 96,000); AID 778;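 active means CYP2C19 inhibition above a set limit at 5 µM in the primary screen, cut at about 50% in these data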;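 further: plate controls were negative control wells for no effect and 2.5 mM tranylcypromine positive control for full effect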
CYP2C9 activ – increases human cytochrome P450 2C9 activity. AID 1024. P11712. activation factor at 5 µM. actives 1.4% (n = 96,000). recombinant CYP2C9, luciferin-H conversion, luminescence; active compounds read high; factor 1 = untreated enzyme, 0 = blocked;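 active means activation factor of 2 or more for CYP2C9 at a 5 µM dose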;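 further: 0 = sulfaphenazole-blocked wells and 1 = vehicle-only wells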
CYP2C19 act – cytochrome P450 2C19 (human) activation. P33261. recombinant CYP2C19, luciferin-H EGE luminescence; active compounds read high; 0 = fully inhibited enzyme, 1 = untreated enzyme. activation factor at 5 µM. 96,000 tested, under 10 active. AID 1025;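 active means activation factor of at least 2 at 5 µM in the primary screen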;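 further: 0 = wells with 2.5 mM tranylcypromine and 1 = vehicle-only wells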
CYP2C9 inh – inhibitors of human CYP2C9. CYP2C9 Supersomes, luciferin-H conversion, luminescence. inhibition, % at 5 µM. P11712. actives 20% (n = 96,000). AID 777;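 active means blocking of liver enzyme CYP2C9 beyond about 50% at 5 µM, limit read from the data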
PLAP act – activates human placental alkaline phosphatase; activation fold at 20 µM; purified PLAP enzyme, luminescent substrate read-out; active compounds read high; P05187; actives 1.2% (n = 96,000); in the data active means activation fold above about 2
Target sequence (P05187 whole entry, looked up): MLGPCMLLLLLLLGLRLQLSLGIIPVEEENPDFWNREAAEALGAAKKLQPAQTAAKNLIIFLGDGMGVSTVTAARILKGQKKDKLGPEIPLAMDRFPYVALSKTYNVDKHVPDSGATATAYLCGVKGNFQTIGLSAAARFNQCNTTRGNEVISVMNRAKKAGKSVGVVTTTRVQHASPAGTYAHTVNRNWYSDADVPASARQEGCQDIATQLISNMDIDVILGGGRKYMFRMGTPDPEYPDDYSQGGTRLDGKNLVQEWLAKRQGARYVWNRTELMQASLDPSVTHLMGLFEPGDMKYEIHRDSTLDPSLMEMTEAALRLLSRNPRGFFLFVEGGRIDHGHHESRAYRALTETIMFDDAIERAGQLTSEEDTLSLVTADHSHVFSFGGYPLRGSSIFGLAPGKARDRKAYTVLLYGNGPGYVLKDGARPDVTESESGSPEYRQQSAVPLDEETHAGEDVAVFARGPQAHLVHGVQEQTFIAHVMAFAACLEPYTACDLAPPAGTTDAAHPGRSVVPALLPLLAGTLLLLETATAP
Active calls of the source: *; · = no result given. Hits are enriched below; roughly 31% of the tested compounds scored in any of these assays.

SMILES | CYP2C19 inhib | CYP2C9 activ | CYP2C19 act | CYP2C9 inh | PLAP act
CCOC(=O)C1=C(N)c2ccccc2CC1C(C)C (stereo unspecified) | 95.8* | 0.2 | 0 | 81.0* | 0.4
CN(CC(=O)OCC(=O)NC(=O)c1cccn1C)S(=O)(=O)c1ccc(Cl)cc1 | 1.3 | 1 | 1 | 0.4 | 0.9
O=C(CCc1nc(-c2ccccc2F)no1)NCCc1ccccc1Cl | 80.5* | 0.4 | 0.2 | 56.3* | 1.1
O=C(NCCCn1ccnc1)c1cc(-c2ccc3c(c2)OCO3)on1 | 65.6* | 0.5 | 0.3 | 45.5 | 0.8
Cn1c(=O)cc(SCC(=O)NCC2CCCO2)c2ccccc21 (stereo unspecified) | -19.1 | 2.1* | 1.2 | -115.0 | 1.1
Cc1ccc(C)c2[nH]c(=O)c(CN(Cc3nnnn3C3CCCCC3)CC3CCCO3)cc12 (stereo unspecified) | 92.8* | 0.4 | 0.1 | 64.7* | 1.8
Cc1sc2nc(SCC(=O)N(C)C)[nH]c(=O)c2c1C | 33.5 | 0.5 | 0.7 | 53.7* | 1
COc1ccc(NS(=O)(=O)c2cccc(C(=O)O)c2)cc1 | 19.4 | 1.2 | 0.8 | -19.5 | 0.9
COc1ccc(NCc2nnc(SCC(=O)Nc3cc(C(F)(F)F)ccc3Cl)o2)cc1 | 82.2* | 0.2 | 0.2 | 79.6* | 2.3*
COc1ccccc1-n1c(CNC(=O)c2ccco2)nnc1SCC(=O)Nc1nccs1 | 17.1 | 0.6 | 0.8 | 42.1 | 1
CC1(C)CC(=O)c2c(oc3cc(O)c(O)cc23)C1 | 2.5 | 3.2* | 1 | -216.3 | 0.9
C/C(=N\N1CCN(C2c3ccccc3-c3ccccc32)CC1)c1cccnc1 | 65.7* | 0.3 | 0.3 | 72.9* | 1.2
COc1ccccc1-c1nc(-c2cccc(C)c2)no1 | 49.0 | 1.2 | 0.5 | -16.7 | 0.9
CC1CCCC(C)N1C(=O)COC(=O)c1ccc(O)cc1 (stereo unspecified) | -15.8 | 0.9 | 1.2 | 9.6 | 1.2
COc1ccc(C2C(C#N)=C(N)Oc3n[nH]c(C)c32)cc1Cn1cc([N+](=O)[O-])cn1 (stereo unspecified) | 21.2 | 0.3 | 0.8 | 66.8* | 1.4
CC(C)C(NS(=O)(=O)c1cccc2nsnc12)C(=O)N1CCc2ccccc2C1 (stereo unspecified) | 24.4 | 0.6 | 0.8 | 41.0 | 1
Cc1cc(NC(=O)CSc2nnc(-c3cccnc3)n2C2CCCCC2C)no1 (stereo unspecified) | 20.6 | 0.9 | 0.8 | 9.2 | 1
Cc1nn(-c2ccccc2)c2sc(C(=O)OCN3C(=O)c4ccccc4C3=O)cc12 | 23.7 | 0.8 | 0.8 | 16.5 | 1.4
O=C(O)c1[nH]c2ccccc2c1NS(=O)(=O)Cc1ccccc1 | 4.7 | 0.7 | 1 | 26.7 | 1.2
CC(C)(C)NC(=O)CSc1ncnc2c1nnn2Cc1ccccc1Cl | 29.4 | 1.1 | 0.7 | -7.3 | 1
Cc1ccc2cc(C(c3nnnn3Cc3ccccc3)N3CCN(c4ccccc4)CC3)c(=O)[nH]c2c1 (stereo unspecified) | 22.9 | 0.7 | 0.8 | 30.3 | 1.5
CC(=O)N1c2c(ccc3ccccc23)C(C)CC12CCCCC2 (stereo unspecified) | 98.0* | 0.1 | 0 | 93.3* | 1
COC(=O)c1ccccc1NC(=O)NCc1cccnc1 | 40.2 | 1 | 0.6 | 4.2 | 1
COC(=O)C1=CN(C2CC2)C=C(C(=O)OC)C1c1ccccc1OC | 70.0* | 0.3 | 0.3 | 65.8* | 1.9
CCCc1cc(C(=O)NCCc2ccc(OC)c(OC)c2)no1 | 94.0* | 0.3 | 0.1 | 68.5* | 1.3
SMILES | CYP2C19 inhib | CYP2C9 activ | CYP2C19 act | CYP2C9 inh | PLAP act
COC(=O)C(NC(=O)c1ccccc1)c1ccccc1 (stereo unspecified) | 32.9 | 0.9 | 0.7 | 10.0 | 0.9
CCC(C)NC(=O)C1c2ccccc2C(=O)N(c2ccc(OC)cc2)C1c1ccc(OC)cc1 (stereo unspecified) | -0.3 | 0.8 | 1 | 15.3 | 1.8
Cc1ccc(C2C(C#N)=C(N)Oc3n[nH]c(-c4ccccc4)c32)o1 (stereo unspecified) | 31.0 | 0.7 | 0.7 | 26.5 | 1.3
Cc1ccc(S(=O)(=O)Cc2nc3ccccc3c(=O)[nH]2)cc1 | 85.0* | 0.8 | 0.2 | 23.8 | 0.9
CCc1cn(S(=O)(=O)c2ccccc2OC)nc1N | 50.0* | 1.8 | 0.5 | -80.2 | 0.9
COC(=O)c1cc(Br)c(=O)n(CCN2CCCC2)c1 | 7.1 | 1 | 0.9 | 3.6 | 1.1
CCOC(=O)C1CCCN(S(=O)(=O)c2ccc(Br)c(OC)c2)C1 (stereo unspecified) | 70.7* | 0.7 | 0.3 | 27.2 | 1.4
CC1(C)CC(=O)c2cc(C(=O)NCc3ccco3)c(=O)n(-c3ccccc3)c2C1 | 9.0 | 1.1 | 0.9 | -5.3 | 1.1
CCCc1nnc(SCC(=O)N2C(C)CCCC2C)n1CC1CCCO1 (stereo unspecified) | 17.5 | 1 | 0.8 | -0.7 | 1.1
Cc1cccc(OCC(=O)Nc2ccc(N3CCN(C(=O)c4ccco4)CC3)cc2)c1 | 65.6* | 0.6 | 0.3 | 43.7 | 1.1
CCC1S/C(=C(\C#N)C(=O)NCc2ccco2)N(c2ccc(F)cc2)C1=O (stereo unspecified) | 25.4 | 0.9 | 0.7 | 9.7 | 1.1
O=S(=O)(Nc1ccc2nc(-c3ccc(Br)o3)[nH]c2c1)c1ccccc1 | 90.6* | 0.1 | 0.1 | 93.8* | 1
O=C(C1CCN(c2nnnn2-c2ccccc2)CC1)N1CCN(c2ccccc2)CC1 | 17.1 | 0.8 | 0.8 | 23.9 | 0.9
Cn1c(=O)c2c(nc(NCc3cccnc3)n2Cc2ccc(Cl)cc2)n(C)c1=O | 54.1* | 0.3 | 0.5 | 70.2* | 1.1
CCOc1ccc(N2C(=O)C3C4C=CC(CC4)C3C2=O)c([N+](=O)[O-])c1 (stereo unspecified) | 3.4 | 1.3 | 1 | -27.4 | 0.9
Cc1ccc(S(=O)(=O)N2CCOCC2)cc1C(=O)NC1CCCCC1 | -3.3 | 1 | 1 | -3.9 | 1.4
CCOC(=O)N1CCN(C(=O)c2ccc3c(c2)sc2nc(-c4ccc(OC)cc4)cn23)CC1 | 38.9 | 0.6 | 0.6 | 44.6 | 1.4
CCCNC(=O)C1CC(=O)N(c2ccc(OCC(=O)Nc3cc(C)cc(C)c3)cc2)C1 (stereo unspecified) | -14.1 | 0.8 | 1.1 | 19.1 | 1.3
O=C(CCCN1C(=O)c2ccccc2C1=O)NCCC1=CCCCC1 | 19.0 | 0.4 | 0.8 | 61.5* | 1
CCN1CCN(C(C)C(=O)Nc2c(C)n(C)n(-c3ccccc3)c2=O)CC1 (stereo unspecified) | -10.2 | 1.1 | 1.1 | -10.2 | 0.9
Cc1ccc(C(C(=O)NCC2CCCO2)N(Cc2ccccc2F)C(=O)Cn2nnc(-c3cccs3)n2)cc1 (stereo unspecified) | 32.7 | 0.5 | 0.7 | 52.5* | 1
Cc1ccc(C2CC(=O)NC(SCC(=O)Nc3nccs3)=C2C#N)cc1 (stereo unspecified) | 28.3 | 0.3 | 0.7 | 65.2* | 1.6
Fc1cccc(Cl)c1CSc1nnc(COc2cccc3cccnc23)o1 | 95.5* | 1.2 | 0 | -23.4 | 1.1
O=C1c2ccccc2OC2(C=Cc3ccccc3O2)N1Cc1ccccc1 (stereo unspecified) | 97.1* | 0.1 | 0 | 94.1* | 0.9
Cc1ccc2[nH]c3c(=O)n(CCCN4CCN(C)CC4)cnc3c2c1 | 1.9 | 1 | 1 | 0.6 | 0.8
